Source: PubChem BioAssay (Tox21)
Values without a mark were called inactive. The source made the active and inactive calls. The call rests on the fitted dose curve; in most records, active means well fitted curve in the direction sought with a large enough effect in the repeat runs; inconclusive means weak or mixed curves; inactive means flat fitted curve, though single readings scatter.
On the % scale 0 is the no-effect control and ±100 the full control effect.

Assay: qHTS assay to test for compound auto fluorescence at 590 nm (red) in HepG2 cells (AID 720674)
Conditions: HepG2 autofluorescence, red 540/590 nm, 1 h; series mostly up to 91.3 µM; fluorescence, relative to Rose Bengal: at the top concentration
In short: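 HepG2 cells, 2,000 per well in MEM with 10% FBS, attached overnight at 37 C, then got 23 nL compound or DMSO. After 1 hr at 37 C, 5% CO2, red fluorescence was read at 540/590 nm against Rose Bengal sodium as reference.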
With `CNCCC(Oc1ccc(C(F)(F)F)cc1)c1ccccc1` (stereo unspecified) the outcome was “inactive”. In the case of `O`, the outcome is reported as “inactive”. For `CC(C)(C)NC(=O)[C@@H]1CN(Cc2cccnc2)CCN1C[C@@H](O)C[C@@H](Cc1ccccc1)C(=O)N[C@H]1c2ccccc2C[C@H]1O`, the outcome was “inactive”. In the case of `CCn1c2ccccc2c2cc(N)ccc21`, the outcome is reported as “inactive”. In the case of `Cc1c(O)cccc1C(=O)N[C@@H](CSc1ccccc1)[C@H](O)CN1C[C@H]2CCCC[C@H]2C[C@H]1C(=O)NC(C)(C)C`, the outcome is reported as “inactive”. For `Nc1ccc2cc3ccccc3cc2c1`, the outcome was “inactive”. With `NC(=Nc1ccccc1)Nc1ccccc1` the outcome was “inactive”. With `CC(=O)Nc1ccc(C(=O)CCl)cc1` the outcome was “inactive”. For `BrC1CCC(Br)C(Br)CCC(Br)C(Br)CCC1Br` (stereo unspecified), the outcome was “inactive”. For `COc1ccc(Cc2cnc(N)nc2N)cc1OC`, the “fluorescence, relative to Rose Bengal” value was 0.52% [at 46 µM]. With `CCCCC(CC)COC(=O)CC(C(=O)OCC(CC)CCCC)S(=O)(=O)O` (stereo unspecified) the outcome was “inactive”. In the case of `CC[C@]1(O)C[C@@H]2CN(CCc3c([nH]c4ccccc34)[C@@](C(=O)OC)(c3cc4c(cc3OC)N(C)[C@H]3[C@@](O)(C(=O)OC)[C@H](OC(C)=O)[C@]5(CC)C=CCN6CC[C@]43[C@@H]65)C2)C1`, the outcome is reported as “inactive”. For `CCCOC(=O)c1cc(O)c(O)c(O)c1`, the outcome was “inactive”. In the case of `CCCN[C@H]1CCc2nc(N)sc2C1`, the outcome is reported as “inactive”. With `CCOc1ccc2c(c1)C(C)=CC(C)(C)N2` the outcome was “inactive”. In the case of `CCCCCCC(O)CCCCCCCCCCC(=O)O` (stereo unspecified), the outcome is reported as “inactive”.
